High-throughput results from PubChem.
Pf Dd2 inh: Plasmodium falciparum Dd2 growth inhibition. AID 1347417. Potency, µM (highest dose often 28.9 µM), actives largely listed as inhibitors. 120,000 compounds, 4.3% hits. P. falciparum Dd2 growth, SYBR Green, 72 h; active means well fitted inhibition curve with a large enough effect; further: nearly all actives have a fitted effect of over 65% in size
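Infected erythrocytes (Dd2, 0.3% parasitemia, 2.5% hematocrit final) are added to compound in RPMI-1640/Albumax II medium, grown 72 h at 37C in low oxygen, then lysed with saponin/Triton-X containing SYBR Green and read by fluorescence.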
Hits are given with their value; – = inactive. This is one part of a sample in which hits are shown more often than they occur.

SMILES | Pf Dd2 inh
O=C(COc1ccccc1)N(Cc1cccnc1)c1nc2ccc(Cl)cc2s1 | –
O=C(NCc1cccc(Cl)c1)c1ccc(NC(=O)N2CC3CCCN3c3ccccc32)cc1 (centres undefined) | 8.9µM
CCn1nccc1C(=O)NCCC1CCN(C(=O)Nc2cccc(C)c2)CC1 | –
CCCNC(=O)N1CCCC(c2noc(COCC)n2)C1 (centres undefined) | –
CCCc1cc(CN(C)C(=O)CC2C(=O)NCCN2CCCc2ccccc2)[nH]n1 (centres undefined) | –
Cc1ccc(NC(=O)C2CCC(CNS(=O)(=O)c3cccc4nsnc34)CC2)c(C)c1 (centres undefined) | –
CCC(CC)c1cc([C@H]2CN3CC[C@H]2C[C@@H]3CNC2CCN(C)CC2)nc(-c2ccncc2)n1 | 1.4µM
COc1ccc(N2CC(C(=O)N(C)CCc3noc(C)n3)CC2=O)cc1Cl (centres undefined) | –
CC(C)c1ccc(C2c3c(oc4ccc(Cl)cc4c3=O)C(=O)N2CCCN2CCOCC2)cc1 (centres undefined) | 6.3µM
Cc1nn(-c2ccc(C(C)(C)C)cc2)c(C)c1[C@@H]1C=C[C@@H](NC(=O)CCCC(=O)O)C1 | –
COC(=O)CNC(=O)c1nc(-c2ccc(Cl)cc2)c2ccccn12 | –
Cc1ccc(C(=O)N2C(C(=O)NCC3CCCO3)COC23CCN(C(=O)CC(C)(C)C)CC3)cc1 (centres undefined) | –
COc1cc2c(cc1OCC1CC1)NC(=O)C21CCN(c2ncc(F)cn2)CC1 | –
Cc1noc(C)c1S(=O)(=O)N1C[C@@H](F)C[C@H]1C(=O)N1CCCCC1 | –
CCc1nnc(NC(=O)C2CC(=O)N(c3n[nH]c4cc(Br)ccc34)C2)s1 (centres undefined) | –
COc1ccc(CC2CN(C(=O)c3cccnc3SC)CCO2)cc1 (centres undefined) | –
COc1cccc(C(=O)N2CCC(c3n[nH]c(=O)n3-c3ccccc3)CC2)c1 | –
COc1cc2nc(Cl)nc(N3CC4CCC(C3)N4CC(F)(F)F)c2cc1OC | 5µM
COc1ccc(C(=O)N[C@@H]2CCC[C@@H]2C(=O)N2CCN(c3cc(C)ccc3C)CC2)cn1 | 10µM
Cc1cn2nc(C(=O)N3CCN(c4ccccc4)CC3)cc2c(N2CCCC2)n1 | –
CCCS(=O)(=O)NC[C@H]1C[C@@H]2CCN1C[C@@H]2c1cc(-c2ccccc2Br)nc(C)n1 | –
CCc1nnc([C@@H]2CC(F)(F)CN2C(=O)c2coc(C)n2)o1 | –
COc1ccc(NC(=O)c2ccc3c(SCC(=O)O)c4c(nc3c2)CCC4)c(OC)c1 | –
Cc1ccc(C)c(NS(=O)(=O)c2ccc3c(c2)n(C)c(=O)n3C)c1 | –
Cc1nc(C2(C)CCN(C(=O)CCc3cc(Cl)no3)CC2)no1 | –
SMILES | Pf Dd2 inh
O=C(NCCc1ccc(Cl)cc1)C1CCc2nnc(-c3ccc(Cl)nc3)n21 (centres undefined) | 4µM
CCCC(=O)N1CCC2(CC1)C(=O)N(CC)c1ccccc12 | –
CCOc1ccc(NCc2cccn2-c2nnc(N3CCC(C(=O)NCCc4ccc(OCC)c(OCC)c4)CC3)s2)cc1 | 6.31µM
CCOc1cc(C2C(C(=O)OC)=C(C)NC3=C2C(=O)c2ccccc23)ccc1OC (centres undefined) | 10µM
COc1cccc(NCc2nnc3n2CCCCC3)c1 | –
CCOCCNc1ncnc2c1CN(c1ccc(C)cc1)C(=O)CN2C | –
CN(C)C(=O)c1cc(-c2ccc(S(C)(=O)=O)cc2)c2cnn(C)c2n1 | –
CN(C)c1ccc2ncc(Nc3ccccc3)n2n1 | –
COc1ccc(-n2cc(C(=O)Nc3cc(F)ccc3F)c3ccccc3c2=O)cc1 | –
COc1cc2c(cc1Oc1ccccc1)NC(=O)C21CCN(Cc2ccccn2)CC1 | –
N#Cc1cccc(CN2C[C@@H](CO)[C@H](NC(=O)c3ccccc3)C2)c1 | –
CCn1ncc(N2CCC(NC(=O)CCC3CCCC3)CC2)cc1=O | –
O=C(CCn1ccn2nc3c(c2c1=O)CCCC3)NCc1ccco1 | –
O=C(CCC1CCCN(S(=O)(=O)c2ccccc2F)C1)NCCN1CCCC1 (centres undefined) | –
Cc1ccc(NCc2cccn2-c2nnc(N3CCC(C(=O)NCc4ccccc4C)CC3)s2)cc1 | –
COc1ccc([N+](=O)[O-])c(N2CC3CCC(C2)N3CC(F)(F)F)n1 | –
Cc1nnc2n1CCC(NC(=O)c1cc(C3CC3)[nH]n1)CC2 (centres undefined) | –
COc1ccc(-n2nc3n(c2=O)CCN(C(=O)c2ccc(C(F)(F)F)cc2)C3)cc1 | –
COc1ccc(NC(=O)Cn2nc3n(c2=O)CCCC3)cc1OC | –
COc1ccc(C(=O)N2CCn3c(nnc3[C@@H]3C[C@@H](O)CN3C(C)C)C2)c(OC)n1 | –
COc1cc(-c2ccnc3nc(CCc4ccccc4)nn23)cc(OC)c1OC | 11µM
CCOc1ccc(CCNC(=O)C2CCN(Cc3nc(-c4ccc(OC)c(OC)c4)oc3C)CC2)cc1OCC | –
COc1cccc(CNC(=O)Cn2cc3c(n2)-c2c(oc(C(=O)N4CCCC4)c2C)CC3)c1 | –
Cc1ccn(CC(=O)N2C[C@@H](COCC3CC3)[C@H](c3ccccn3)C2)n1 | –
CN(C)C[C@@H]1CN(S(C)(=O)=O)C[C@H]1NC(=O)c1cccs1 | –
SMILES | Pf Dd2 inh
CCc1cc(=O)n(CC(=O)Nc2ccc(OC)cc2)c(-c2ccccc2)n1 | –
COc1ccc(OC)c(NC(=O)c2ccc3c(SCC(=O)O)c4c(nc3c2)CCCC4)c1 | 10µM
CCOc1ccc(-c2nnc3n2CCCC3)cc1OCC | –
CCCCN(CCCC)CCCNC(=O)Cn1cc2c(n1)-c1c(oc(C(=O)N3CCCC3)c1C)CC2 | 11.2µM
CCn1c(COc2ccc(Cl)cc2Cl)nc2ccccc21 | –
COc1ccc(C2c3[nH]c4ccccc4c3CCN2C(=O)CCC2CCCC2)cc1 (centres undefined) | –
CCN1C(=O)CCN(C(=O)c2ccoc2)CC12CCOCC2 | –
COc1ccc(OC)c(CN2CCNc3cc(Nc4ccccc4)ncc3C2)c1 | 3.5µM
N=c1n(CCN2CCCCC2)c2ccccc2n1CC(O)COc1ccc(Cl)cc1Cl (centres undefined) | 1µM
COc1cc2c(cc1OCc1ccccc1)N(C(=O)Cc1ccc3c(c1)OCO3)CC21CCN(C)CC1 | –
CNCc1ccc(N2CCCC2)cc1 | –
CCN(CC)C(=O)CC[C@@H]1CNC(=O)[C@@H]2C[C@H](NCc3ccc(N(C)C)cc3)CN12 | –
CS(=O)(=O)N1CCC(OC2CCN(C(=O)Nc3cccc(Cl)c3)CC2)CC1 | –
COc1ccc(-c2cc(N3CCC(NC(=O)c4cc(C)cc(C)c4)C3)n[nH]2)cc1 (centres undefined) | –
O=C(Cc1c[nH]c2ncc(-c3ccc(Oc4ccccc4)cc3)cc12)N1CCOCC1 | –
CCC(CC)c1cc([C@H]2CN3CC[C@H]2C[C@@H]3CNC2CCN(C(C)=O)CC2)nc(-c2ccncc2)n1 | 4.5µM
O=C1NC(=NC2CCCC2)C2(CCCN(Cc3cccnc3)C2)N1c1cccnc1 (centres undefined) | –
CCO[C@H]1CN(C(=O)c2ccc(Oc3ccccc3)o2)C[C@@H]1O | –
COc1ccc(N2CCN(CC(O)COc3ccc(C(C)(C)C)cc3)CC2)cc1 (centres undefined) | –
Cc1ccc(N2CCN(C(=O)c3cnn(-c4ccc(F)cc4F)c3C3CCN(C(=O)OC(C)(C)C)CC3)CC2)c(C)c1 | 7.94µM
